# From PubChem
# Hits are enriched below; roughly 0.5% of the tested compounds scored in any of these assays.
# E coli growth-1 – bacterial growth inhibition, counter-screen for AddAB inhibitors | E. coli V3065 growth, OD600 absorbance, 18 h | AID 449728 | actives 0.27% (n = 330,000) | inhibition, % at 11.9 µM;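 active = inhibition above the campaign's mean inhibition across all tested compounds plus 3 SD, cut at about 9.9% in these data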;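 note: uninfected addAB+ strain grown without phage in ampicillin broth; 0% = DMSO wells and 100% = ciprofloxacin 0.95 µg/ml wells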
# E coli growth-2 – E. coli growth inhibition; Escherichia coli growth, OD600, 23 h; hits give low values; OD600 absorbance (test concentration not listed); actives 0.21% (n = 330,000);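 active = OD600 absorbance below the run mean of sample wells minus 3.6 SD, in any replicate, cut at about 0.56 in these data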
# Tat export inh – inhibitors of E. coli Tat protein transport | E. coli MC4100 TorA-mCherry Tat export, fluorescence | inhibition, % at 10 µM | actives 0.036% (n = 340,000) | AID 488895;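 active = mean replicate inhibition at least 50% and at least half of replicates individually reaching 50%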;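 note: exported cargo escapes ClpAP degradation while cytoplasmic cargo is degraded and loses fluorescence; 0% = median of neutral control wells and 100% = median of NaSCN control wells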
# phage Ecoli inh – E. coli growth loss with phage present; growth absorbance; inhibition, % at 11.9 µM; actives 0.26% (n = 360,000); AID 651602; in the data active = inhibition above about 11%
# AddAB inh – less growth of phage-infected E. coli with AddAB; E. coli expressing H. pylori AddAB, absorbance growth; inhibition, % at 11.9 µM; actives 0.29% (n = 330,000); in the data active = inhibition above about 12%;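 note: 0% = vehicle wells of infected cells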
# * hit, by the source's call; · = no result shown.
SMILES,E coli growth-1,E coli growth-2,Tat export inh,phage Ecoli inh,AddAB inh
Cc1ccc(S(=O)(=O)NCc2ccc3[nH]c(C)cc3c2)cc1,3.1,0.66,1.8,1.8,1.0
O=C1[C@H](Oc2ccccc2)[C@@H](c2ccncc2)N1c1ccncc1,-0.5,0.73,1.9,2.1,-0.1
c1ccc2c(NCCCN3CCOCC3)c3ccccc3nc2c1,10.5*,0.63,·,5.6,15.0*
CC(=O)OCc1c(F)c(F)c(-n2nc(C)cc2C)c(F)c1F,2.4,0.715,2.2,0.9,4.7
Oc1c(CN2CCCCC2)cc(Br)c2cccnc12,1.5,0.169*,2.2,8.9,4.1
CN1CCN(C2=Cc3cc(Cl)ccc3Sc3cc(F)ccc32)CC1,-1.8,0.357*,-2.3,2.6,1.0
CCN(CC)c1ccc(/C=C/c2ccc3ccc(OC)cc3[n+]2CC)cc1,12.4*,0.502*,-444.8,7.4,11.8
Cc1ccc(Nc2c(-c3ccccn3)nc3cc(C)ccn23)cc1,-0.7,0.396*,4.6,6.8,3.4
CCn1cc(C(=O)N2CCN(c3ccc([N+](=O)[O-])cc3)CC2)c(=O)c2ccc(C)nc21,1.5,0.72,-6.6,2.5,0.6
CN1CCN(Cc2cc(COCc3ccccc3)c3cccnc3c2O)CC1,-0.5,·,13.4,6.8,8.1
c1ccc(N2CCN(Cc3ccnc4ccccc34)CC2)cc1,-0.1,0.642,8.1,1.1,-0.9
Cc1c(-n2cc(C(=O)O)c(=O)c3cc(F)c(N4CCCC4)c(F)c32)c(=O)n(-c2ccccc2)n1C,2.0,0.693,-15.0,2.8,1.2
NC(Cc1ccc(Cl)cc1)c1csc(Nc2ccc(-c3ccccc3)nn2)n1 (configuration not stated),·,·,·,4.2,·
Clc1cc2cccnc2c2ncccc12,-4.7,0.527*,-6.3,-0.6,-3.6
O=C(Cn1c(CO)nc2ccccc21)NCCc1ccc(F)cc1,10.4*,0.685,2.1,4.2,10.4
CCc1ccc2[nH]c3nc(N/N=C/c4ccc(O)cc4O)nnc3c2c1,11.1*,·,-19.5,8.5,11.2
CC1c2cccc(O)c2C(=O)C2C(=O)C3(O)C(=O)C(C(N)=O)C(=O)C(N(C)C)C3C(O)C21 (configuration not stated),·,0.068*,·,·,·
CC(C)C[C@@H]1CN=C(N)N1C[C@@H]1CCCN1C[C@@H](C(C)C)N1C[C@@H](Cc2ccccc2)N(CCc2ccc(Cl)c(Cl)c2)C1=N,-1.1,0.07*,7.8,2.6,0.7
O=C(COC(=O)c1ccccc1)Nc1ncc([N+](=O)[O-])s1,0.3,0.597,0.0,4.4,3.0
COc1ccc(-c2ccc(-c3noc(-c4ccccc4OC)n3)c(OC)n2)cc1,0.5,0.725,52.6*,0.8,2.8
Cc1ccsc1C(=O)Nc1nnc(-c2ccco2)o1,-0.6,0.415*,7.0,10.6,2.9
Cc1ccc(N2CC(C(=O)NCCS(=O)(=O)N3CCN(c4ccc(F)cc4)CC3)CC2=O)cc1 (configuration not stated),-1.0,0.682,-2.7,2.9,4.5
CC[n+]1c(/C=C/c2ccc(N(C)C)cc2)ccc2ccccc21,1.7,0.469*,-369.9,3.9,4.3
S=C(NCc1ccc(Cl)cc1)Nc1ccncc1,-1.4,0.515*,7.8,1.3,-1.1
Oc1c(CN2CCc3ccccc3C2)cc(Cl)c2cccnc12,0.2,0.429*,0.2,·,11.3
SMILES,E coli growth-1,E coli growth-2,Tat export inh,phage Ecoli inh,AddAB inh
CNC(CC(C)C)C(=O)NC1C(=O)NC(CC(N)=O)C(=O)NC2C(=O)NC3C(=O)NC(C(=O)NC(C(=O)O)c4cc(O)cc(O)c4-c4cc3ccc4O)C(O)c3ccc(c(Cl)c3)Oc3cc2cc(c3OC2OC(CO)C(O)C(O)C2OC2C[C@](C)(N)C(O)C(C)O2)Oc2ccc(cc2Cl)C1O (some centres not stated),-0.1,0.401*,-37.2,7.2,-3.2
Nc1ccc(-c2cc(NC=O)c3ncc(-c4cccc(C(F)(F)F)c4)n3c2)cn1,·,·,·,3.0,·
CCC(C(=O)Nc1cc(C)cc(C)n1)c1ccccc1 (configuration not stated),0.8,0.614,·,2.7,-1.6
CCc1nc2ccc(C(=O)Nc3cccc(NS(C)(=O)=O)c3)cn2c1N(CC)CCOC,·,·,·,1.4,·
COc1ccc(NS(=O)(=O)c2ccc(N)cc2)nn1,5.0,·,·,·,8.9
COc1cc(Cc2cc(OC)c(O)c(OC)c2)cc(OC)c1O,·,·,·,3.5,·
CCC(C(=O)NC1C(=O)N2C(C(=O)O)=C(CSc3nnc(C)s3)CSC12)c1ccccc1 (configuration not stated),-0.2,0.629,-2.6,4.2,0.5
CC(NCC(c1ccco1)N1CCCCC1)C(=O)NC1CCCC1 (configuration not stated),-0.1,0.667,-8.5,1.9,-1.2
CC(=O)N(C)Cc1ccc(C(=O)CCl)cc1,-0.2,0.646,-3.5,2.7,-1.2
Cc1ccc(-n2[nH]c(C)c(C=Nc3ccc(S(=O)(=O)Nc4nccs4)cc3)c2=O)cc1,8.5,0.658,·,·,12.6*
Cc1cc(C)n(C(=O)c2ccc(C)c(F)c2F)n1,-3.5,0.647,-3.5,0.6,2.8
Cc1ccc(S(=O)(=O)NN=Cc2ccc([N+](=O)[O-])o2)cc1,·,0.472*,·,·,·
O=C(Nc1nc2ccccc2s1)c1ccc([N+](=O)[O-])o1,6.5,0.661,-11.5,2.8,5.2
O=Cc1ccc2ccc3cccnc3c2n1,5.5,0.684,-13.1,2.1,4.7
C=CCN=C(NC#N)SCCc1ccccc1,0.4,0.716,0.2,3.8,2.8
CC(OC(=O)C1COc2ccccc2O1)C(=O)c1ccccc1 (configuration not stated),·,·,·,1.4,·
CC(=O)c1ccc(-n2nncc2C(C)(C)C)cc1,-0.2,0.705,6.7,1.6,2.0
CCCC(CN1CCCC1CN1C(N)=NCC1Cc1ccccc1)N1CC(Cc2ccccc2)N(CCc2ccc(Cl)c(Cl)c2)C1=N (configuration not stated),·,0.0615*,·,·,·
CCC(C)C(N)C1=NC(C(=O)N[C@@H](CC(C)C)C(=O)N[C@H](CCC(=O)[O-])C(=O)N[C@H](C(=O)N[C@H]2CCCCNC(=O)[C@H](CC(N)=O)NC(=O)[C@@H](CC(=O)[O-])NC(=O)[C@H](Cc3cnc[nH]3)NC(=O)[C@@H](Cc3ccccc3)NC(=O)[C@H]([C@@H](C)CC)NC(=O)[C@@H](CCCN)NC2=O)[C@@H](C)CC)CS1.[Zn+2] (some centres not stated),·,·,54.3*,·,·
COc1cccc(-c2nnc(NC(=O)c3ccc(Cl)s3)o2)c1,0.0,0.474*,-15.5,-1.2,8.7
CC(C)CC[C@@H](O)[C@](C)(O)C1CC[C@@]2(O)C3=CC(=O)[C@@H]4C[C@@H](O)[C@@H](O)C[C@]4(C)C3CC[C@]12C (some centres not stated),0.3,·,-2.6,0.6,3.7
Cc1onc(-c2ccccc2Cl)c1C(=O)NN=C(N)COc1ccc(Cl)cc1,·,0.682,·,·,·
COc1ccc2nc(NC(=O)c3ccc([N+](=O)[O-])o3)sc2c1,7.7,0.484*,-13.5,6.7,11.5
CN1CCN(C(=O)C2=C[C@@H](c3ccccc3)C[C@@H](OCc3ccc(CO)cc3)O2)CC1,-1.6,·,-11.4,1.2,0.0
COc1cccc(/C=N/Nc2ccnc(=O)[nH]2)c1O,12.7*,·,7.4,2.1,6.3
SMILES,E coli growth-1,E coli growth-2,Tat export inh,phage Ecoli inh,AddAB inh
O=C(Nc1nnc(C2=COCCO2)o1)c1cccc(Br)c1,-3.0,0.479*,0.5,-3.4,2.6
S=C(NCc1cccnc1)Nc1ccc(Cl)c(Cl)c1,11.3*,0.493,-12.2,10.4,10.8
O=C(NCc1cccnc1)Nc1ccc(Cl)c(Cl)c1,1.6,0.589,-5.0,1.2,3.9
O=C1OCC(CO)(CO)N=C1NNc1ccc(Cl)c(Cl)c1,-0.8,0.176*,1.2,7.0,0.7
CC(C)c1c(C(=O)N/N=C/c2ccc3c(c2)OCO3)nnn1-c1nonc1N,-1.8,·,2.6,-1.9,5.5
Cc1nc(N)nc(N)c1Oc1ccc(Cl)cc1,·,0.519*,-2.2,4.5,·
CCN(CC)c1ccc(C(=C2C=CC(=[N+](CC)CC)C=C2)c2ccc(N(CC)CC)cc2)cc1,·,0.893,51.3*,-0.8,·
CCCCCCCCCCCCCCCC[n+]1ccc(C(N)=O)cc1,-3.0,0.316*,51.5*,4.7,-0.7
Nc1ncn(C2O[C@H](CO)[C@@H](O)[C@H]2O)c(=O)n1 (some centres not stated),95.8*,·,·,·,96.5*
